The source of these data is PubChem BioAssay (NCI).

Test systems include HCT-15 colon; HT29 colon; SNB-75 CNS; SNB-19 CNS; U251 CNS; PC-3 prostate; SK-MEL-5 melanoma; UACC-62 melanoma; LOX IMVI melanoma; SK-MEL-28 melanoma; SK-MEL-2 melanoma; EKVX NSCLC; SN12C renal; UO-31 renal; TK-10 renal; ACHN renal; CAKI-1 renal; A498 renal; CCRF-CEM leukemia; MOLT-4 leukemia.
Common to all, as to experiment: NCI-60 one-dose screen, 48 h (100 = growth as untreated, 0 = no growth, -100 = all killed)
Details in all cases: 10 µM unless noted

Molecules are shown by their SMILES. About 83,000 compounds went through this panel and 20% of them were active in at least one assay; those are over-represented in the sample as a whole.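 Interpretation: 100, growth as untreated; towards 0, rising growth inhibition; 0, no net growth; 0 to -100, cell death. Compounds scoring below 10 were considered active.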 Unmarked numbers belong to inactive results. Activity calls are given as the source filed them.

As for `O=C1CCCc2nc3sc4c(=O)n(-c5ccccc5Cl)nnc4c3cc21`, the growth was 84.3% with HCT-15 colon; 77.5% in the experiment on HT29 colon; 114% with SNB-75 CNS; 93% with SNB-19 CNS; 88.5% with U251 CNS; 83.6% in the experiment with PC-3 prostate. The growth is 87.9% in the experiment with SK-MEL-5 melanoma; 90.6% in the experiment on UACC-62 melanoma; 102% in the experiment with LOX IMVI melanoma; 109% in the experiment on SK-MEL-28 melanoma; 95.2% in the experiment with SK-MEL-2 melanoma; 91.7% with EKVX NSCLC. The growth in the experiment with SN12C renal was 90.4%; in the experiment with UO-31 renal it was 92.4%; with TK-10 renal, 95%; in the experiment on ACHN renal, 107%; with CAKI-1 renal, 97.6%; in the experiment on A498 renal, 95.5%. Further, the growth in the experiment on CCRF-CEM leukemia was 85.1%; in the experiment with MOLT-4 leukemia, 98.2%.
Consider `Cc1ccc(S(=O)(=O)n2cc(C3C(Cl)C(=O)N3c3ccc(N4CCOCC4=O)cc3)c3ccccc32)cc1` (stereo not given), for which the growth in the experiment with HCT-15 colon was 28%; in the experiment on HT29 colon, 56.6%; with SNB-75 CNS, 31.1%; with SNB-19 CNS, 70.8%; with U251 CNS, 48.7%; with PC-3 prostate, 43.5%. For the same compound, the growth in the experiment with SK-MEL-5 melanoma is 43.8%; in the experiment with UACC-62 melanoma it was 51.3%; in the experiment with LOX IMVI melanoma, 34.2%; in the experiment on SK-MEL-28 melanoma it was 69.3%; in the experiment on SK-MEL-2 melanoma, 74.7%; in the experiment with EKVX NSCLC, 72.6%. Also, the growth was 44.5% in the experiment on SN12C renal; 37.6% in the experiment with UO-31 renal; 88% in the experiment with TK-10 renal; 71.4% in the experiment with ACHN renal; 24.9% in the experiment on CAKI-1 renal; 65.8% with A498 renal. For the same compound, the growth is 29.5% with CCRF-CEM leukemia and 47.5% in the experiment with MOLT-4 leukemia.
In the case of `O=C(CN1C(=O)NC2NC(=O)NC21)N/N=C/c1ccc(Cl)cc1Cl` (stereo not given), the growth is 104% in the experiment on HCT-15 colon; 110% in the experiment on HT29 colon; 82.8% with SNB-75 CNS; 102% in the experiment with SNB-19 CNS; 112% in the experiment with U251 CNS; 103% in the experiment with PC-3 prostate. For the same compound, the growth with SK-MEL-5 melanoma is 99.5%; in the experiment with UACC-62 melanoma, 99%; with LOX IMVI melanoma it was 103%; with SK-MEL-28 melanoma, 109%; in the experiment with SK-MEL-2 melanoma it was 113%; with EKVX NSCLC, 101%. Further, the growth in the experiment with SN12C renal is 104%; in the experiment on UO-31 renal, 84.3%; in the experiment on TK-10 renal, 101%; in the experiment with ACHN renal, 105%; with CAKI-1 renal it was 88.2%; in the experiment on A498 renal, 112%. The growth in the experiment on CCRF-CEM leukemia is 107%; with MOLT-4 leukemia it was 105%.
As to `CCNC(=O)Oc1ccc(/C(=C(/C)Cc2ccc(OC)cc2)c2ccc(OCCN3CCCCCC3)cc2)cc1`, the growth in the experiment on HCT-15 colon was 18.7%; in the experiment with HT29 colon, 2.15% (active); in the experiment on SNB-75 CNS, 77.4%; in the experiment on SNB-19 CNS it was 82.7%; in the experiment on U251 CNS it was 45.1%; in the experiment with PC-3 prostate it was 63.8%. Moreover, the growth with SK-MEL-5 melanoma is 66.2%; in the experiment on UACC-62 melanoma it was 73.2%; in the experiment on LOX IMVI melanoma, -22% (active); in the experiment on SK-MEL-28 melanoma, 75.3%; in the experiment on SK-MEL-2 melanoma, 87%; with EKVX NSCLC, 71.3%. The growth with SN12C renal was 69.2%; with UO-31 renal it was 52.9%; with TK-10 renal, 84.2%; with ACHN renal it was 94.2%; with CAKI-1 renal it was 82.5%; with A498 renal, 70.5%. The growth with CCRF-CEM leukemia was 41.6%; in the experiment on MOLT-4 leukemia, 35.2%.
`CCOC(=O)C/C(=N\Nc1cc(=O)[nH]c2ccc(Cl)cc12)C(=O)OCC`: the growth in the experiment on HCT-15 colon is 105%; in the experiment with HT29 colon, 109%; with SNB-75 CNS, 96.7%; with SNB-19 CNS, 94.9%; in the experiment on U251 CNS it was 107%; in the experiment on PC-3 prostate, 88.3%. Further, the growth with SK-MEL-5 melanoma is 98.7%; in the experiment with UACC-62 melanoma it was 92.5%; with LOX IMVI melanoma, 95.7%; in the experiment on SK-MEL-28 melanoma it was 103%; in the experiment on SK-MEL-2 melanoma, 116%; with EKVX NSCLC it was 105%. Besides, the growth is 94.9% with SN12C renal; 83.7% in the experiment on UO-31 renal; 104% in the experiment on TK-10 renal; 99.3% in the experiment with ACHN renal; 92.4% in the experiment on CAKI-1 renal; 108% with A498 renal. The growth in the experiment with CCRF-CEM leukemia was -51.5% (active); in the experiment with MOLT-4 leukemia, -0.305% (active).
As for `O=c1[nH]c(-c2ccc(Cl)cc2)cn1-c1ccc(-n2cc(-c3ccc(Cl)cc3)[nH]c2=O)cc1`, the growth is 98.8% with HCT-15 colon; 102% in the experiment with HT29 colon; 98.1% with SNB-75 CNS; 93.5% with SNB-19 CNS; 104% with U251 CNS; 77.5% with PC-3 prostate. The growth with SK-MEL-5 melanoma was 101%; in the experiment with UACC-62 melanoma, 87.5%; in the experiment with LOX IMVI melanoma, 103%; with SK-MEL-28 melanoma it was 101%; in the experiment with SK-MEL-2 melanoma it was 95.9%; with EKVX NSCLC it was 109%. For the same compound, the growth was 92% in the experiment with SN12C renal; 105% in the experiment on UO-31 renal; 103% in the experiment with TK-10 renal; 102% with ACHN renal; 65.1% in the experiment on CAKI-1 renal; 109% in the experiment on A498 renal. Also, the growth in the experiment on CCRF-CEM leukemia and in the experiment on MOLT-4 leukemia was 107% throughout.
For the compound `O=C(/C=C/C12c3ccccc3C(c3ccccc31)C1C(=O)NC(=O)C12)c1ccccn1` (stereo not given), the growth in the experiment with HCT-15 colon is -1.54% (active); in the experiment with HT29 colon, 0.981% (active); in the experiment on SNB-75 CNS it was 26.5%; in the experiment on SNB-19 CNS, 1.14% (active); in the experiment on U251 CNS, -28.9% (active); in the experiment with PC-3 prostate it was 16.3%. In addition, the growth in the experiment on SK-MEL-5 melanoma is 3.65% (active); in the experiment on UACC-62 melanoma, -48.4% (active); in the experiment with LOX IMVI melanoma, -60.5% (active); in the experiment on SK-MEL-28 melanoma it was -33.2% (active); with SK-MEL-2 melanoma it was 7.36% (active); in the experiment with EKVX NSCLC, 19.6%. In addition, the growth in the experiment on SN12C renal is 17.2%; in the experiment on UO-31 renal, 6.89% (active); with TK-10 renal, 7.71% (active); in the experiment with ACHN renal it was 1.3% (active); with CAKI-1 renal, 16.9%; in the experiment with A498 renal, -3.11% (active). The growth with CCRF-CEM leukemia was -16.1% (active); with MOLT-4 leukemia, -2.05% (active).
